Source: PubChem BioAssay
Sampled rows, rich in hits. Any-hit rate of the full collection: about 3.3%.
HttQ103 aggreg: inhibitors of mutant huntingtin aggregate formation in PC12 cells | Potency, µM (highest dose often 46.1 µM), for inactives: at the top dose activity change, negative = inhibition, most hits filed as inhibitors | actives 1.1% (n = 220,000) | PC12 HttQ103-GFP aggregates, Acumen cytometry, 40 h | AID 1688; note: potency is the fitted concentration of half-maximal effect; % is set by controls: 0 for no effect and ±100 for the full control effect; nearly all actives have a fitted effect of over 60% in size
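Aggregate formation scored by laser-scanning cytometer (488 excitation, 500–530 emission) in lysed PC12 cells expressing Q103-GFP after 100 nM tebufenozide induction; library tested in dose series, with ATPLite reagent added in the multiplex.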
IMPase inh: IMPase inhibition in cells. P97697. AID 901. inhibition (IP1 accumulation), % at 46.1 µM. CHO-M1 cells, IP1 accumulation, HTRF TR-FRET ratio. 120,000 tested, under 10 active; active = well fitted curve in the direction sought with a large enough effect in the signal ratio, not every such curve was filed as active; inconclusive = small, poorly fitted or top-dose-only effect, or a change in a side signal; inactive = no such curve, though single readings can be large or run the other way; the % refers to the signal ratio;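 note: cells stimulated with carbachol in lithium chloride buffer; plate controls were DMSO basal wells for no effect and reference inhibitor wells for full effect; higher means more IMPase inhibition seen as more IP1 and lower FRET ratio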
Target sequence (P97697 whole entry, looked up): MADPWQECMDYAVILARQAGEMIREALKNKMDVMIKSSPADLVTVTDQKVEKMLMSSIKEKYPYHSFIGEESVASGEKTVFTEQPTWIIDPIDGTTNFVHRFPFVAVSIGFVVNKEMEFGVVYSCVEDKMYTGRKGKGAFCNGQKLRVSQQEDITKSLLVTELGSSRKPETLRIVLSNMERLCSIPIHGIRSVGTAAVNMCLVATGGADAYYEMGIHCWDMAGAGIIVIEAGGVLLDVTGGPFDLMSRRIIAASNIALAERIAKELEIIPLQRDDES
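Measured: the HTRF emission ratio (665/620 nm) plus the 620 nm donor channel, each fitted to the Hill equation to give AC50. Cells were CHO-M1 given compounds up to 46 uM and a 30 min carbachol stimulation at 37C.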
NPSR antagonist: blocks cAMP signaling of the human neuropeptide S receptor; Q6W5P4; Potency, µM (series often up to 38.3 µM), for the others: at the top dose activity change, negative = inhibition, actives largely listed as inhibitors; actives 1% (n = 220,000); CHO-NPSR cells, cAMP TR-FRET, antagonist mode; AID 1461; note: potency is the fitted concentration of half-maximal effect; % is set by controls: 0 for no effect and ±100 for the full control effect; nearly all actives have a fitted effect of over 50% in size
HTT cytoprotect: Huntington cell model cytoprotection by ATP luminescence; PC12 HTT-Q103 induced, cytoprotection, ATP luminescence, 40 h; actives 0.14% (n = 230,000); Potency, µM (titrated, usually from 56.4 µM), for inactives: cytoprotection (ATP increase), usual class: activators; note: potency is the fitted concentration of half-maximal effect; % of control where 0% means no effect; nearly all actives have a fitted effect of over 45% in size
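Huntington model: PC12 line, ecdysone-inducible HTTQ103 exon1–GFP, tebufenozide 100 nM. Test articles in a dose series. Endpoint luminescence from cellular ATP.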
12-hLO inh: inhibitors of human 12-lipoxygenase (ALOX12). purified 12-hLO, xylenol orange hydroperoxide absorbance. Potency, µM (highest dose often 57.1 µM), for inactives: top-dose activity change, negative = inhibition, hits mostly inhibitors. actives 0.12% (n = 150,000). AID 1452; note: potency is the fitted concentration of half-maximal effect; % is set by controls: 0 for no effect and ±100 for the full control effect; nearly all actives have a fitted effect of over 55% in size
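Purified human 12hLO (150 nM final) was preincubated with compounds for 15 min at room temperature in 25 mM Hepes pH 7.0, 0.01% Triton X-100, then reacted with 40 uM arachidonic acid for 30 min. Hydroperoxide was detected with ferrous iron/xylenol orange.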
PNC inhibitor: perinucleolar compartment assembly inhibition; actives 3.1% (n = 140,000); activity change (PNC), negative = inhibition, % at 10 µM; PC3M PTB-GFP, PNC prevalence imaging, 16 h; active compounds read low; AID 2417;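 active = readout at or below -70, meaning at least 70% loss of cells showing the perinucleolar compartment, a nuclear body marking cancer cells; inconclusive = readout between -30 and a set limit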;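 note: plate controls were DMSO wells for no effect and camptothecin positive control wells for full effect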
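PC3M cells stably expressing PTB-GFP, 750–1000 cells/well, treated 16 h at 37 °C with compound (23 nl of library stock), in duplicate. After paraformaldehyde fixation and Hoechst stain, imaged at 20x; PNC prevalence scored by image analysis.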
An asterisk follows results filed as active; ? = inconclusive; / = no result shown; [ ] = remark or other dose. Unless noted, calls come from the whole dose curve; as a rule, active = well fitted curve in the direction sought with a large enough effect; inconclusive = small, poorly fitted or top-dose-only effect, or another doubt; inactive = no such curve, though single readings can be large; an effect the other way counts as inactive or inconclusive.

SMILES | HttQ103 aggreg | IMPase inh | NPSR antagonist | HTT cytoprotect | 12-hLO inh | PNC inhibitor
CC(C)n1c(=NC(=O)c2ccco2)c(C#N)cc2c(=O)n3ccccc3cc21 | 1.5% | -3.2 | -13.6% | -2.1%[10 µM] | -3.5% | -82.1*
CC1=C(\C=C/C(C)=C/C=C\C(C)=C\C(=O)Nc2ccc(O)cc2)C(C)(C)CCC1 | / | / | / | 11.4%[1.9 µM] | / | /
COc1ccccc1-c1c(C)nn2c(N3CCCCCC3)cc(C)nc12 | ? | -3.1 | 10µM* | -11.9% | -3.2% | ?
Cc1ccc2[nH]c(=O)c(CN(CCCN3CCOCC3)Cc3nnnn3C3CCCC3)cc2c1 | 2.2% | -3.4 | -29.0%[46.1 µM] | -7.5% | -1.3% | -100.0*
Cc1cc(C)c(-c2c(O)c3cccc4c3n(c2=O)CCC4)c(C)c1 | 4.4% | -0.1 | -2.7%[46.1 µM] | 20.9%[10 µM] | 4.0% | -100.0*
Cc1c(C(=O)O)cccc1-n1c(C)cc(/C=N/Nc2ccc([N+](=O)[O-])cn2)c1C | 2.6%[9.22 µM] | / | 10µM* | 16.9%[10 µM] | / | /
O=C(Nc1cccc(NC(=O)C2CC3CCCC(C2)C3=O)n1)C1CC2CCCC(C1)C2=O (stereo not drawn) | -17.1% | -3.3 | -7.6%[46.1 µM] | 6.7%[10 µM] | -0.9% | ?
Cc1nn(Cc2ccc(C(=O)Nc3nc4c(C)cccc4s3)o2)c(C)c1Br | 17.8µM* | 4.9 | ? | -12.7% | -22.7% | -5.9
O=C(COC(=O)c1cccc(S(=O)(=O)N2CCOCC2)c1)Nc1ccc2c(c1)OCO2 | -4.7% | -5.5 | -22.0%[46.1 µM] | 14.9%[10 µM] | -5.7% | -100.0*
Cc1ccc(NC(=O)c2cn(CCC#N)nc2-c2cccs2)c([N+](=O)[O-])c1 | -1.6% | -10.7 | 9.4% | -3.6%[10 µM] | -7.6% | -112.5*
O=C(Nc1ccc2c(c1)OCO2)Nc1ccc2c(c1)OCO2 | / | / | 5.8% | / | / | /
O=C(O)C1C2CCC(C2)C1C(=O)NCc1ccco1 (stereo not drawn) | 10.9% | 2.3 | 11.5%[46.1 µM] | -62.7% | -0.1% | -100.0*
CN(C(Cc1ccc(OS(=O)(=O)c2cccc3cnccc23)cc1)C(=O)N1CCN(c2ccccc2)CC1)S(=O)(=O)c1cccc2cnccc12 (stereo not drawn) | / | / | / | -44.6% | / | /
Cc1cc2nc(-c3ccc(SCC(=O)N4CCOCC4)nc3)[nH]c2cc1C | 11.9% | -2.4 | -23.5%[46.1 µM] | -88.1% | 2.0% | -89.2*
CCN1/C(=C\c2ccc3cc(C)ccc3[n+]2CC)Sc2cc(C)c(C)cc21 | 0.891µM* | / | -25.2% | -75.5% | / | /
CCOC(=O)c1cnc2sc3c(n2c1=O)CCCC3 | 8.91µM* | -1.2 | 6.7%[46.1 µM] | -12.2%[10 µM] | -6.2% | ?
COc1ccc(S(=O)(=O)Cc2ccc(C(=O)N3CCN(c4ccc(Cl)cc4)CC3)o2)cc1 | ? | 6.3 | -27.3%[46.1 µM] | -4.0% | -9.5% | -25.2
COc1ccc(OCC(=O)N2CCN(C(=O)COc3ccc(Br)cc3)CC2)cc1 | -4.4% | 0.7 | 12.0%[46.1 µM] | -9.8%[10 µM] | -1.1% | -12.8
CC1CC(=O)C2=C(C1)Nc1ccccc1SC2c1ccc(F)cc1 (stereo not drawn) | -22.0% | / | -17.7% | / | -5.4% | -85.3*
CC[n+]1ccc(C[n+]2ccccc2)c2ccccc21 | -2.0% | / | 7.9% | -10.4%[10 µM] | ? | -82.3*
Cc1ccc(NC(=O)CSc2nnc(NC(=O)CN3CCOCC3)s2)cc1 | ? | -0.2 | 8.5%[46.1 µM] | -25.5% | 2.0% | -116.6*
CC(=O)N1CCCc2cc(S(=O)(=O)NCc3ccc(C)cc3)ccc21 | ? | -0.6 | -6.9%[46.1 µM] | 15.4%[10 µM] | -0.9% | 40.2
COc1ccc(NC(=S)N2CCC(C(=O)c3ccc(F)cc3)CC2)c(OC)c1 | -10.5% | / | 12.6% | -37.2% | / | /
COc1cccc(/C=N/n2c(C)nc3ccccc32)c1OC | 12.6µM* | 3.2 | ? | -30.5%[10 µM] | -6.5% | 11.2
CCOC(=O)C1=C(N)Oc2ccc(Br)cc2[C@@H]1[C@@H](C#N)C(=O)OCC | / | 8.2 | / | -6.9% | -6.5% | /
Cc1cccc(C2c3[nH]c4ccccc4c3CCN2C(=O)Cc2n[nH]c(C)n2)n1 (stereo not drawn) | 5.4% | / | 14.4% | 8.0% | / | /
Cc1ccc(S(=O)(=O)C(C#N)c2nc3ccccc3nc2N2CCCC2)cc1 (stereo not drawn) | 4.2% | ? | -1.2%[46.1 µM] | 9.7% | 28.2µM* | -10.6
CC(=O)Nc1ccc2nc(SCC(=O)NCCOc3ccccc3)sc2c1 | 1.0% | / | -7.6% | -59.6% | / | /
